{
  "source": "PubChem BioAssay (NCATS)",
  "note": "Inconclusive results are not listed. Values without a mark were called inactive. Calls follow the shape of the dose curve; as a rule, active = well fitted inhibition curve with a large enough effect; inconclusive = small, poorly fitted or top-dose-only effect; inactive = no such curve, though single readings can be large or run the other way. % is scaled to controls: 0 for no effect and ±100 for the full control effect.",
  "data": [
    {"assay": "HTS Assay for Allosteric Antagonists of the Human D2 Dopamine Receptor: Hit Validation in HTRF (AID 624455);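 also: stable D1 dopamine receptor cell line scored for blocking the D1 response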", "settings": "Cells stably expressing D1 dopamine receptor, inhibition mode; series mostly up to 46.1 µM; activity, negative = inhibition: at the top concentration", "source_text": "Dopamine receptors (DARs) are involved in the etiology and/or therapy of a number of neuropsychiatric and endocrine disorders. For instance, all receptor-based antiparkinsonian drugs work via stimulating the D2 DAR subtype whereas all FDA-approved antipsychotic agents are antagonists of this receptor. […] There are three different types of allosteric modulators that we are seeking, two of which will stimulate or augment receptor signaling, allosteric agonists and potentiators, while the third, allosteric antagonists, will attenuate receptor signaling. The present primary screening assay measures compound antagonism after an EC80 addition of dopamine by tracking calcium flux in a […], inducible Hek293 Trex D2 cell line. This assay measures activity of the hits in the D1 HTRF assay.\nNIH Chemical Genomics Center [NCGC]\nNIH Molecular Libraries Probe Centers Network [MLPCN]\nAssay Submitter (PI): David Sibley\nCells stably expressing the D1 dopamine receptor will be run in an HTRF assay and compounds will be examined for the ability to inhibit the D1 mediated response.", "units": {"activity, negative = inhibition": "%"}, "values": [
      {"smiles": "O=C(CCNNC(=O)c1ccncc1)NCc1ccccc1", "activity, negative = inhibition": 1.46},
      {"smiles": "CO[C@@]1(NC(=O)CSCC#N)C(=O)N2C(C(=O)O)=C(CSc3nnnn3C)CS[C@@H]21", "activity, negative = inhibition": 0.165},
      {"smiles": "COc1ccc(CCN(C)CCCC(C#N)(c2cc(OC)c(OC)c(OC)c2)C(C)C)cc1OC", "note": "(stereo not given)", "activity, negative = inhibition": 7.57},
      {"smiles": "CN=C(NC#N)NCCSCc1nc[nH]c1C", "activity, negative = inhibition": 4},
      {"smiles": "CN(C)C(=O)Oc1ccc[n+](C)c1", "activity, negative = inhibition": 0.708},
      {"smiles": "C(=C\\c1ccccc1)/CN1CCN(C(c2ccccc2)c2ccccc2)CC1", "activity, negative = inhibition": 3.03},
      {"smiles": "Cc1nc2sccn2c(=O)c1CCN1CCC(=C(c2ccc(F)cc2)c2ccc(F)cc2)CC1", "activity, negative = inhibition": 4.4},
      {"smiles": "CC(=O)Nc1nnc(S(N)(=O)=O)s1", "activity, negative = inhibition": 0.189},
      {"smiles": "NC(N)=N/N=C/c1c(Cl)cccc1Cl", "activity, negative = inhibition": -11.1},
      {"smiles": "COC(=O)[C@H]1[C@H]2C[C@@H]3c4[nH]c5cc(OC)ccc5c4CCN3C[C@H]2C[C@@H](OC(=O)c2cc(OC)c(OC)c(OC)c2)[C@@H]1OC", "activity, negative = inhibition": 1.59},
      {"smiles": "CN(C(=O)CCCOc1ccc2[nH]c(=O)ccc2c1)C1CCCCC1", "activity, negative = inhibition": 1.83},
      {"smiles": "CN/C(=C\\[N+](=O)[O-])NCCSCc1ccc(CN(C)C)o1", "activity, negative = inhibition": -2.21},
      {"smiles": "NS(=O)(=O)c1cc2c(cc1Cl)NC(C1CC3C=CC1C3)NS2(=O)=O", "note": "(stereo not given)", "activity, negative = inhibition": 15},
      {"smiles": "CCc1c(C)[nH]c2c1C(=O)C(CN1CCOCC1)CC2", "note": "(stereo not given)", "activity, negative = inhibition": 6.52},
      {"smiles": "CCN(CC)CCNC(=O)c1ccc(NC(C)=O)cc1", "activity, negative = inhibition": -3.09},
      {"smiles": "C#CCN(C)CCCOc1ccc(Cl)cc1Cl", "activity, negative = inhibition": 4.72},
      {"smiles": "O=C(O)CP(=O)(O)O", "activity, negative = inhibition": 16.9},
      {"smiles": "COC(=O)C1=C(C)NC(C)=C(C(=O)OC(C)(C)CN(C)CCC(c2ccccc2)c2ccccc2)C1c1cccc([N+](=O)[O-])c1", "note": "(stereo not given)", "activity, negative = inhibition": -4.4},
      {"smiles": "O=C1CC2(CCCC2)CC(=O)N1CCCCN1CCN(c2ncccn2)CC1", "activity, negative = inhibition": -0.0944},
      {"smiles": "NC(=O)c1ncn([C@@H]2O[C@H](CO)[C@@H](O)[C@H]2O)c1O", "activity, negative = inhibition": -0.967},
      {"smiles": "CCN(Cc1ccncc1)C(=O)C(CO)c1ccccc1", "note": "(stereo not given)", "activity, negative = inhibition": -2.3},
      {"smiles": "CCN(CC)CCNC(=O)c1cc(S(C)(=O)=O)ccc1OC", "activity, negative = inhibition": 2.45},
      {"smiles": "COc1cc(C(=O)OCCCN2CCCN(CCCOC(=O)c3cc(OC)c(OC)c(OC)c3)CC2)cc(OC)c1OC", "activity, negative = inhibition": -6.35},
      {"smiles": "CCCCCN(CCCCC)C(=O)C(CCC(=O)O)NC(=O)c1ccc(Cl)c(Cl)c1", "note": "(stereo not given)", "activity, negative = inhibition": 2.58},
      {"smiles": "CCCCCCCC/C=C\\CCCCCCCC(=O)NCc1ccc(O)c(OC)c1", "activity, negative = inhibition": -5.21},
      {"smiles": "COc1ccc([C@@H]2Sc3ccccc3N(CCN(C)C)C(=O)[C@@H]2OC(C)=O)cc1", "activity, negative = inhibition": 1.38},
      {"smiles": "CC(C)NCC(O)c1cc(O)cc(O)c1", "note": "(stereo not given)", "activity, negative = inhibition": -1.33},
      {"smiles": "C[C@@H](O)[C@H]1C(=O)N2C(C(=O)O)=C(SCCN=CN)C[C@H]12", "activity, negative = inhibition": 6.04},
      {"smiles": "CCCN(CCC)C(=O)C(CCC(=O)O)NC(=O)c1ccccc1", "note": "(stereo not given)", "activity, negative = inhibition": -4.03},
      {"smiles": "CCCOc1ccccc1-c1nc2n[nH]nc2c(=O)[nH]1", "activity, negative = inhibition": 8.59},
      {"smiles": "CCc1cccc(N(C)C(N)=Nc2cccc3ccccc23)c1", "activity, negative = inhibition": 1.17},
      {"smiles": "CN1C(=O)CC[C@H]1c1cccnc1", "activity, negative = inhibition": -0.826},
      {"smiles": "COc1ccc2c(c1OC)C(=O)O[C@@H]2[C@H]1c2c(cc3c(c2OC)OCO3)CCN1C", "activity, negative = inhibition": 10.6},
      {"smiles": "CCO/C([O-])=N/c1c[n+](N2CCOCC2)no1", "activity, negative = inhibition": -100},
      {"smiles": "C[N+](C)(C)CCCCCCCCCC[N+](C)(C)C", "activity, negative = inhibition": -3.28},
      {"smiles": "CC(=O)Oc1cc(C(C)C)c(OCCN(C)C)cc1C", "activity, negative = inhibition": 9.06},
      {"smiles": "NC1=NCC2c3ccccc3Cc3ccccc3N12", "note": "(stereo not given)", "activity, negative = inhibition": 32.9},
      {"smiles": "CCOC(=O)C1=C(C)NC(C)=C(C(=O)OC)C1c1cccc(Cl)c1Cl", "note": "(stereo not given)", "activity, negative = inhibition": 2.91},
      {"smiles": "Cc1cc(C)c(/C=C2\\C(=O)Nc3ccccc32)[nH]1", "activity, negative = inhibition": 2.28},
      {"smiles": "CC(C)(C)NCC(O)c1cc(O)cc(O)c1", "note": "(stereo not given)", "activity, negative = inhibition": -3.66}
    ]}
  ]
}
